In a collection of fitness landscapes (doi:10.1016/j.celrep.2020.107928):
In all, about 81,000 sequences were measured (“one-hybrid fitness for binding NBS DNA”: median about -0.1, highest 2% from about 0.36 on). The sample holds the highest values, similar sequences and a random draw of the others, so the mix is not that of the screen.

B1: Caulobacter ParB omega fusion; a variant is named by its letters at X, in order, B8GW30 (parent)
chain: MESVVVGEPGMSEGRRGLGRGLSALLGEVDAAPAQAPGEQLGGSREAPIEILQRNPDQPRRTFREEDLEDLSNSIREKGVLQPILVRPSPDTAGEYQIVAGERAWRAAQRAGLKTVPIMVRELDDLAVLEIGIIENVQRADLNVLEEALSYKVLMEKFERTQENIAQTIGKSXSHVANXMRLLXLPDEVQSYLVSGELTAXHARAIAAAADPVALAKQIIEGGLSVRETEALARKAPNLSAGKSKGGRPPRVKDTDTQALESDLSSVLGLDVSIDHRGSTGTLTITYATLEQLDDLCNRLTRGI

Variants of: B1
Experiment: one-hybrid fitness for binding NBS DNA (the Noc-binding site; scaled: cognate 1, non-cognate 0); higher = stronger binding
Conditions: with NBS DNA site
Method in brief: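 Caulobacter ParB libraries with four specificity codons randomised were screened by bacterial one-hybrid selection in the E. coli USO strain, using a HIS3 reporter whose site lies 19 bp from the promoter. Selection ran for 48 hours at 37°C on M9 lacking histidine, with 0.1 mM IPTG and 5 mM 3-AT. Plasmids were Illumina-sequenced before and after selection, three replicate libraries were pooled, and variants with under 10 reads were dropped. Fitness is the log change in each variant's read ratio to wild type, rescaled against the cognate and non-cognate sites.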

Variant	one-hybrid fitness for binding NBS DNA
TAIV	≤ 0.2
LTFR	≤ 0.2
SLFT	≤ 0.2
ITST	≤ 0.2
SLTL	≤ 0.2
QPDS	≤ 0.2
QRNF	0.327
QRNE	0.276
QRDS	0.468
QRNS	0.716
YEPF	≤ 0.2
HTTL	≤ 0.2
YPNR	≤ 0.2
EHEC	≤ 0.2
THMK	≤ 0.2
KSWR	≤ 0.2
KRHR	0.616
KRGR	0.557
KCQR	≤ 0.2
KRQR	0.552
KPWR	≤ 0.2
DRQR	≤ 0.2
KCHR	≤ 0.2
KSHR	≤ 0.2
KPGR	≤ 0.2

Variant	one-hybrid fitness for binding NBS DNA
KCGR	≤ 0.2
KRWR	0.578
NSRQ	≤ 0.2
TYKN	≤ 0.2
HHDR	≤ 0.2
DNHG	≤ 0.2
NRSR	≤ 0.2
KRNR	0.661
DRLR	≤ 0.2
KSER	≤ 0.2
KCSR	≤ 0.2
KCER	≤ 0.2
KCNR	0.223
KRSR	0.561
KRDR	0.336
KCLR	≤ 0.2
KRER	0.368
KRLR	0.456
IRGF	≤ 0.2
RLMT	0.335
QCPH	≤ 0.2
TMHT	≤ 0.2
KPYR	≤ 0.2
KCCR	≤ 0.2
KRPR	0.239

Variant	one-hybrid fitness for binding NBS DNA
KRYR	0.545
KRIR	0.378
KCIR	≤ 0.2
KRRD	≤ 0.2
KCYR	≤ 0.2
NRCR	≤ 0.2
KRCR	0.55
KRRR	0.787
KRRK	0.319
GERG	≤ 0.2
HQHR	≤ 0.2
VMTL	≤ 0.2
CRHA	≤ 0.2
HMKG	≤ 0.2
THLW	≤ 0.2
GMMA	≤ 0.2
QCKE	0.297
QRVE	≤ 0.2
QCRE	0.369
QRKE	0.368
QSRE	0.22
QTYE	≤ 0.2
QPRE	≤ 0.2
QRYE	0.207
QTRE	0.405

Variant	one-hybrid fitness for binding NBS DNA
QTVE	≤ 0.2
QTDE	≤ 0.2
QTKE	0.378
DNPC	≤ 0.2
TLCS	≤ 0.2
AKQC	≤ 0.2
YPSA	≤ 0.2
VEHK	≤ 0.2
IPPG	≤ 0.2
NQDG	≤ 0.2
HSKR	≤ 0.2
CSCG	≤ 0.2
RDNI	≤ 0.2
RVSP	≤ 0.2
RVSR	0.439
RVSH	≤ 0.2
RVSF	≤ 0.2
RVST	0.463
RVSS	0.39
RVSC	≤ 0.2
RVSD	≤ 0.2
RVSN	≤ 0.2
TKDA	≤ 0.2
